In PubChem BioAssay AID1159580 (chemical genetic matrix, 2015):
Among all 5,500 compounds or so, about 2,000 (36%) were called active. About 18% were inconclusive and are not listed. Rule as the data show it: active = normalized growth mostly below about 0.91 (no sharp cut-off); inconclusive = no clear call, values can overlap the other calls; inactive = mostly above about 0.92. The list shows a part of the results.

Assay: chemical genetic growth profiling, strain panel (AID 1159580);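 also: tested at 20 µM; growth read once vehicle control cultures reached saturation at 30 °C; 1 = growth at the plate median or of vehicle wells; lower values mean less growth of the strain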
Conditions: growth OD
[1] = S. cerevisiae deletion strains, locus YBR021W, strain FUR4, stronger effect = lower value
[2] = S. cerevisiae deletion strains, locus YBR229C, strain ROT2, stronger effect = lower value
[3] = S. cerevisiae deletion strains, locus YCL029C, strain bik1, stronger effect = lower value
[4] = S. cerevisiae deletion strains, locus YDL035C, strain GPR1, stronger effect = lower value
[5] = S. cerevisiae deletion strains, locus YDL074C, strain BRE1, stronger effect = lower value
[6] = S. cerevisiae deletion strains, locus YDL101C, strain DUN1, stronger effect = lower value
[7] = S. cerevisiae deletion strains, locus YDL134C, strain PPH21, stronger effect = lower value
[8] = S. cerevisiae deletion strains, locus YDL185W, strain tfp1, stronger effect = lower value
[9] = S. cerevisiae deletion strains, locus YDL192W, strain arf1, stronger effect = lower value
[10] = S. cerevisiae deletion strains, locus YDR101C, strain arx1, stronger effect = lower value
[11] = S. cerevisiae deletion strains, locus YDR162C, strain NBP2, stronger effect = lower value
[12] = S. cerevisiae deletion strains, locus YDR318W, strain mcm21, stronger effect = lower value
[13] = S. cerevisiae deletion strains, locus YDR388W, stronger effect = lower value
[14] = S. cerevisiae deletion strains, locus YDR502C, strain sam2, stronger effect = lower value
[15] = S. cerevisiae deletion strains, locus YEL061C, strain CIN8, stronger effect = lower value
[16] = S. cerevisiae deletion strains, locus YER110C, stronger effect = lower value
[17] = S. cerevisiae deletion strains, locus YER155C, strain BEM2, stronger effect = lower value
[18] = S. cerevisiae deletion strains, locus YER167W, strain BCK2, stronger effect = lower value
[19] = S. cerevisiae deletion strains, locus YGL078C, strain dbp3, stronger effect = lower value
[20] = S. cerevisiae deletion strains, locus YGL086W, strain mad1, stronger effect = lower value
[21] = S. cerevisiae deletion strains, locus YGL248W, strain PDE1, stronger effect = lower value
[22] = S. cerevisiae deletion strains, locus YGR135W, strain pre9, stronger effect = lower value
[23] = S. cerevisiae deletion strains, locus YGR229C, strain SMI1, stronger effect = lower value
[24] = S. cerevisiae deletion strains, locus YGR252W, strain gcn5, stronger effect = lower value
[25] = S. cerevisiae deletion strains, locus YHR030C, strain SLT2, stronger effect = lower value
[26] = S. cerevisiae deletion strains, locus YHR079C, strain IRE1 (second series), stronger effect = lower value
[27] = S. cerevisiae deletion strains, locus YHR094C, strain hxt1, stronger effect = lower value
[28] = S. cerevisiae deletion strains, locus YHR129C, strain ARP1, stronger effect = lower value
[29] = S. cerevisiae deletion strains, locus YHR200W, strain rpn10, stronger effect = lower value
[30] = S. cerevisiae deletion strains, locus YIL066C, strain RNR3, stronger effect = lower value
[31] = S. cerevisiae deletion strains, locus YIL073C, strain SPO22, stronger effect = lower value
[32] = S. cerevisiae deletion strains, locus YIL125W, strain kgd1, stronger effect = lower value
[33] = S. cerevisiae deletion strains, locus YIR030C, strain dcg1, stronger effect = lower value
[34] = S. cerevisiae deletion strains, locus YJL095W, strain BCK1, stronger effect = lower value
[35] = S. cerevisiae deletion strains, locus YJL134W, strain LCB3, stronger effect = lower value
[36] = S. cerevisiae deletion strains, locus YJL168C, strain set2, stronger effect = lower value
[37] = S. cerevisiae deletion strains, locus YJL187C, strain SWE1 (second series), stronger effect = lower value
[38] = S. cerevisiae deletion strains, locus YKL009W, strain mrt4, stronger effect = lower value
[39] = S. cerevisiae deletion strains, locus YKL068W, stronger effect = lower value
[40] = S. cerevisiae deletion strains, locus YKL085W, strain MDH1 (second series), stronger effect = lower value
[41] = S. cerevisiae deletion strains, locus YKL085W, strain MDH1, stronger effect = lower value
[42] = S. cerevisiae deletion strains, locus YKR001C, strain vps1, stronger effect = lower value
[43] = S. cerevisiae deletion strains, locus YLR039C, strain RIC1, stronger effect = lower value
[44] = S. cerevisiae deletion strains, locus YLR058C, strain SHM2, stronger effect = lower value
[45] = S. cerevisiae deletion strains, locus YLR102C, strain apc9, stronger effect = lower value
[46] = S. cerevisiae deletion strains, locus YLR268W, strain sec22, stronger effect = lower value
[47] = S. cerevisiae deletion strains, locus YLR371W, strain rom2, stronger effect = lower value
[48] = S. cerevisiae deletion strains, locus YLR418C, strain cdc73, stronger effect = lower value
[49] = S. cerevisiae deletion strains, locus YML016C, strain PPZ1, stronger effect = lower value
[50] = S. cerevisiae deletion strains, locus YML032C, strain rad52, stronger effect = lower value
[51] = S. cerevisiae deletion strains, locus YML124C, strain tub3, stronger effect = lower value
[52] = S. cerevisiae deletion strains, locus YMR078C, strain ctf18, stronger effect = lower value
[53] = S. cerevisiae deletion strains, locus YMR223W, strain ubp8, stronger effect = lower value
[54] = S. cerevisiae deletion strains, locus YMR307W, strain GAS1, stronger effect = lower value
[55] = S. cerevisiae deletion strains, locus YNL067W, strain RPL9B, stronger effect = lower value
[56] = S. cerevisiae deletion strains, locus YNL233W, strain BNI4, stronger effect = lower value
[57] = S. cerevisiae deletion strains, locus YNL250W, strain rad50, stronger effect = lower value
[58] = S. cerevisiae deletion strains, locus YNL271C, strain bni1, stronger effect = lower value
[59] = S. cerevisiae deletion strains, locus YNL298W, strain CLA4, stronger effect = lower value
[60] = S. cerevisiae deletion strains, locus YNL307C, strain MCK1, stronger effect = lower value
[61] = S. cerevisiae deletion strains, locus YNR052C, strain pop2, stronger effect = lower value
[62] = S. cerevisiae deletion strains, locus YOL012C, strain htz1
[63] = S. cerevisiae deletion strains, locus YOL147C, strain pex11, stronger effect = lower value
[64] = S. cerevisiae deletion strains, locus YOR061W, strain CKA2, stronger effect = lower value
[65] = S. cerevisiae deletion strains, locus YOR069W, strain VPS5, stronger effect = lower value
[66] = S. cerevisiae deletion strains, locus YOR136W, strain idh2, stronger effect = lower value
[67] = S. cerevisiae deletion strains, locus YOR144C, strain elg1, stronger effect = lower value
[68] = S. cerevisiae deletion strains, locus YOR184W, strain ser1, stronger effect = lower value
[69] = S. cerevisiae deletion strains, locus YOR316C, strain cot1, stronger effect = lower value
[70] = S. cerevisiae deletion strains, locus YPL241C, strain CIN2, stronger effect = lower value
[71] = S. cerevisiae deletion strains, locus YPR119W, strain clb2, stronger effect = lower value
[72] = S. cerevisiae deletion strains, locus YPR141C, strain kar3, stronger effect = lower value
[73] = S. cerevisiae deletion strains, locus YPR163C, strain tif3, stronger effect = lower value
[74] = S. cerevisiae deletion strains, locus YPR167C, strain met16, stronger effect = lower value
[75] = S. cerevisiae deletion strains, strain wtn01, stronger effect = lower value

Measured: normalized growth

C=C1C([C@]2(C)C(CC(=O)OC)[C@@](C)(COC(C)=O)OC(=O)C[C@@H]2OC(C)=O)[C@@H](OC=O)[C@H](OC(=O)C(OC(C)=O)C(C)CC)[C@@]2(C)[C@H](c3ccoc3)CC(=O)C12O (some centres undefined)
active: [40] 1.16 [resistant] | [41] 1.16 [resistant]
inactive: S. cerevisiae deletion strains, locus YAL013W, strain DEP1, stronger effect = lower value 1.03 | [1] 1.03 | [2] 1.01 | [3] 1.03 | [4] 1.01 | [5] 1.04 | [6] 1.03 | [7] 1.03 | [8] 1.03 | [9] 1.03 | [10] 1.01 | S. cerevisiae deletion strains, locus YDR150W, strain NUM1, stronger effect = lower value 1.03 | [11] 1.02 | [12] 1.03 | [13] 1.03 | [14] 1.04 | [15] 1.02 | [16] 1.03 | [17] 1.02 | [18] 1.01 | [19] 1.04 | [20] 1.04 | [21] 1.02 | [22] 1.03 | [23] 1.08 | [24] 1.03 | [25] 1.02 | [26] 1.03 | [27] 1.04 | [28] 1.02 | [29] 1.03 | [30] 1 | [31] 1.06 | [32] 1.02 | [33] 1.03 | [34] 1.04 | [35] 1.02 | [36] 1.03 | [37] 1.03 | [38] 0.952 | [39] 1.03 | S. cerevisiae deletion strains, locus YKL190W, strain CNB1, stronger effect = lower value 1.01 | [42] 1.03 | [43] 1.09 | [44] 1.01 | [45] 1.03 | [46] 1.02 | S. cerevisiae deletion strains, locus YLR330W, strain CHS5, stronger effect = lower value 1.02 | [47] 1.03 | [48] 1.07 | [49] 1.01 | [50] 1.03 | [51] 1.03 | [52] 1.03 | [53] 1.03 | [54] 1.04 | [55] 1.03 | [56] 1.03 | [57] 1.01 | [58] 1.03 | [59] 1.02 | [60] 1.02 | [61] 1.04 | [62] 1.2 | [63] 1.03 | [64] 1.02 | [65] 1.02 | [66] 1.03 | [67] 1.04 | [68] 1.02 | [69] 1.03 | [70] 1.02 | [71] 1.02 | [72] 1.02 | [73] 1.04 | [74] 1.03 | [75] 1.01 | S. cerevisiae strains, strain wild type, stronger effect = lower value 1.03

C=C1C([C@]2(C)C(CC(=O)OC)[C@@](C)(COC(C)=O)OC(=O)C[C@@H]2OC(C)=O)[C@@H](OC=O)[C@H](OC(=O)C(O)C(C)CC)[C@@]2(C)[C@H](c3ccoc3)CC(=O)C12O (some centres undefined)
inactive: [1] 0.996 | [2] 1 | [3] 1.02 | [4] 1.01 | [5] 1.02 | [6] 1.02 | [7] 1.01 | [8] 1.01 | [9] 1.01 | [10] 1 | [11] 1.02 | [12] 1.01 | [13] 0.998 | [14] 1.01 | [15] 1 | [16] 1.01 | [17] 1.01 | [18] 1 | [19] 1.02 | [20] 1 | [21] 1.01 | [22] 1.04 | [23] 1.06 | [24] 1.03 | [25] 1.01 | [26] 1.02 | [27] 1.01 | [28] 1.01 | [29] 0.995 | [30] 1.01 | [31] 1.09 | [32] 1 | [33] 1.01 | [34] 1.04 | [35] 1.01 | [36] 1.01 | [37] 1.02 | [38] 0.994 | [39] 1.01 | [40] 0.999 | [41] 0.999 | [42] 1.02 | [43] 1.09 | [44] 1.01 | [45] 1.01 | [46] 1 | S. cerevisiae deletion strains, locus YLR342W, strain FKS1 (second series), stronger effect = lower value 1.01 | [47] 1.01 | [48] 1.03 | [49] 1 | [50] 0.991 | [51] 1.01 | [52] 1.02 | [53] 1.01 | [54] 1.1 | [55] 1.02 | S. cerevisiae deletion strains, locus YNL153C, strain GIM3, stronger effect = lower value 1.01 | [56] 1.03 | [57] 1.01 | [58] 1.01 | [59] 1.03 | [60] 1.01 | S. cerevisiae deletion strains, locus YNL322C, strain KRE1, stronger effect = lower value 1.01 | [61] 1.01 | S. cerevisiae deletion strains, locus YOL006C, strain TOP1, stronger effect = lower value 1.04 | [62] 0.797 | [63] 1.01 | [64] 1 | [65] 1.01 | [66] 1 | [67] 1 | [68] 1.01 | [69] 1.01 | [70] 1.01 | [71] 1.01 | [72] 1.02 | [73] 1.01 | [74] 1.01 | [75] 0.997
